Here are results for 14 compounds from PubChem BioAssay (EPA / NIEHS).

Values joined by “and” are separate entries in the source; they are usually repeats but may differ in a detail not shown here. Equal values may be shown once. Inconclusive results are not listed. Some structures have more than one record in an assay (separate samples or runs), and their calls can disagree. Active and inactive are the calls of the source. The calls were made as follows, unless noted: active = hit-call score of the fitted dose curve at least 0.9, where 1 is the maximum; inactive = score below 0.9.

In experiment [1] the target is Bile acid receptor (Homo sapiens) (UniProt Q96RI1). Briefly: OT_FXR_FXRSRC1_1440: Odyssey Thera (OT) 24-hour HEK293T Protein-Complementation Assay for Farnesoid X receptor/SRC-1 Co-activator (AID 2283384; active = hit-call score of the fitted dose curve at least 0.9, where 1 is the maximum). The procedure, abridged: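 Single endpoint, analysed for increased fluorescence against DMSO controls. HEK293T cells carrying FXR and SRC-1 linked to complementary reporter halves were exposed to chemicals for 24 h before reading.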

Experiment [2] relates to Thyroperoxidase (TPO), gene 54314. The experiment is described as follows: CCTE_Simmons_AUR_rTPO: CCTE's Amplex UltraRed Assay for Thyroperoxidase (TPO) Inhibition, Simmons Lab (AID 2283662; active = hit-call score of the fitted dose curve at least 0.9, where 1 is the maximum;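 as to AC50: potency for loss of signal meaning inhibition of peroxidase activity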). The procedure, abridged:
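Cell-free peroxidase activity assay using rat thyroid gland microsomes with excess H2O2 (300 uM) and 25 uM Amplex UltraRed. Compounds tested from 5 nM to 87.5 uM; fluorescence measured after 30 min at 37C, analysed relative to DMSO baseline.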

The nature of experiment [3]: CCTE_Simmons_CellTiterGLO_HEK293T: Viability Assessment in CCTE's Assays for Thyroperoxidase (TPO) Inhibition, Simmons Lab (AID 2283665; active = hit-call score of the fitted dose curve at least 0.9, where 1 is the maximum;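 as to AC50: cells exposed to compound for 24 h before readout; actives reduce ATP signal below DMSO vehicle meaning cytotoxicity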). The gist of the method:
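ATP depletion measured in HEK293T cells after 24 h dosing (8 concentrations, 5 nM–87.5 uM final; DMSO 0.5%) using CellTiter-Glo luminescence; curves fit for loss of signal against DMSO baseline.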

Experiment [4] is described as follows: STM_H9_OrnCyssISnorm_ratio: Stemina devTOX quickPredict H9 human embryonic stem cell (hESC)-based Assay for Ornithine (ORN):Cystine (CYSS) Ratio (AID 2283714; active = hit-call score of the fitted dose curve at least 0.9, where 1 is the maximum). The procedure, abridged: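 UPLC-HRMS of spent media: ORN/CYSS ratio of internal-standard-normalized percentages, DMSO (0.1%) baseline. Pluripotent H9 hESCs, 72h exposure, daily re-dosing with fresh media; last 24h media collected.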

Experiment [5] addresses Luciferin 4-monooxygenase (Photinus pyralis) (UniProt P08659). Briefly: CCTE_Simmons_QuantiLum_inhib_2: CCTE's Firefly Luciferase Inhibition Assay, Simmons Lab (AID 2283767; active = hit-call score of the fitted dose curve at least 0.9, where 1 is the maximum;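 as to AC50: potency for inhibitors that lower luciferase luminescence relative to DMSO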). The gist of the method:
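Eight-point titrations of each chemical, 5 nM–87.5 uM final in 0.5% DMSO, were run in three biological replicates against recombinant luciferase for 30 min at 37C. Bioluminescence signal loss, read on reagent injection, gave the inhibition endpoint.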

Experiment [6] is described as follows: CCTE_Harrill_HTTr_CellCount_MCF7: CCTE's Cell Proliferation Assessment for the High-Throughput Transcriptomics (HTTr) Platform, Harrill Lab (AID 2284012; active = hit-call score of the fitted dose curve at least 0.9, where 1 is the maximum;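 also: intended direction is loss of nuclei count meaning fewer cells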). The gist of the method: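 For this full-screen endpoint, MCF-7 cultures received eight compound dilutions for six hours. Well nuclei counts from Hoechst imaging were analyzed relative to DMSO.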
Experiment [7] can be described thus: BSK_BT_PBMCCytotoxicity: PBMC Cytotoxicity Assessment in the BioMAP Diversity Plus: BT Assay (AID 2284225).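 Also: PBMC viability measured by Alamar Blue dye reduction fluorescence.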 The settings on record: primary human B cells with PBMC. The procedure, abridged:
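Primary human co-culture of B cells and PBMC, pre-dosed 1 h then activated with SEB and TSST-1. Cytotoxicity is taken from Alamar Blue dye reduction, added for 6 h at the end of a 90 h incubation.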

Read-out in experiment [8]: Secreted IgG (sIgG), gene 3500
Briefly: BSK_BT_sIgG: BioMAP Diversity Plus: BT Assay for Secreted IgG (sIgG) Biomarker Activity (AID 2284226). The settings on record: primary human B cells with PBMC. The gist of the method: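 In this multiplexed co-culture system, ELISA quantifies sIgG 24 h post-treatment. Endpoint analysis uses positive fitting direction, DMSO negative control.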

Experiment [9] can be described thus: BSK_BT_Bcell_Proliferation: Viability Assessment in the BioMAP Diversity Plus: BT Assay for B cell Proliferation (AID 2284227). The settings on record: primary human B cells with PBMC. The gist of the method: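 SRB-based protein staining (0.1% SRB after 10% TCA fixation, 560 nm) quantifies proliferation in human B cells co-cultured with PBMC, 72 h post-dosing, with signal gain scored relative to DMSO negative control.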

Read-out in experiment [10]: Interleukin 17A (IL17A), IL17A (gene 3605)
The experiment is described as follows: BSK_BT_xIL17A: BioMAP Diversity Plus: BT Assay for Interleukin 17A (IL17A) Biomarker Activity (AID 2284229). The settings on record: primary human B cells with PBMC. The procedure, abridged: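 Co-culture of human B cells and PBMC, dosed for 24 h in 96-well format. Secreted IL-17A measured with Luminex xMAP; gain-direction fitting against DMSO as baseline.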

Read-out in experiment [11]: Tumor necrosis factor (Homo sapiens) (UniProt P01375)
Briefly: BSK_BT_xTNFa: BioMAP Diversity Plus: BT Assay for Tumor necrosis factor alpha (TNF-alpha) Biomarker Activity (AID 2284230). As to conditions: primary human B cells with PBMC. The gist of the method:
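Compounds were added to a B cell plus PBMC co-culture, and after 24 h secreted TNF-alpha was quantified with Luminex xMAP technology, with responses fitted upward from the DMSO control.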

Read-out in experiment [12]: Vascular cell adhesion molecule 1 (VCAM1), VCAM1 (gene 7412)
The experiment is described as follows: BSK_MyoF_VCAM1: BioMAP Diversity Plus: MyoF Assay for Vascular cell adhesion molecule 1 (VCAM1) Biomarker Activity (AID 2284231). As to conditions: primary human lung fibroblasts. The gist of the method: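 Primary human lung fibroblasts (BioMAP MyoF system) dosed with chemical, VCAM-1 measured by ELISA 24 hours later. Fitted in the positive direction against DMSO; parallel SRB staining assessed cytotoxicity.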

Read-out in experiment [13]: Collagen I, COL1A1 (gene 1277)
The experiment is described as follows: BSK_MyoF_CollagenI: BioMAP Diversity Plus: MyoF Assay for Collagen I Biomarker Activity (AID 2284238). As to conditions: primary human lung fibroblasts. The gist of the method:
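Primary human lung fibroblasts (MyoF system) treated 24 h; Collagen I quantified by ELISA and fitted in positive direction against DMSO. Parallel SRB total-protein staining assessed overt cytotoxicity.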

Read-out in experiment [14]: Collagen III, COL3A1 (gene 1281)
Briefly: BSK_MyoF_CollagenIII: BioMAP Diversity Plus: MyoF Assay for Collagen III Biomarker Activity (AID 2284239). The settings on record: primary human lung fibroblasts. The gist of the method: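 Primary human lung fibroblasts (BioMAP MyoF system) exposed 24 h. Collagen III measured by ELISA; positive-direction fit relative to DMSO.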

Read-out in experiment [15]: Interleukin 17F (IL17F), IL17F (gene 112744)
The experiment is described as follows: BSK_BT_xIL17F: BioMAP Diversity Plus: BT Assay for Interleukin 17F (IL17F) Biomarker Activity (AID 2284243). The settings on record: primary human B cells with PBMC. The procedure, abridged: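 Human PBMC co-cultured with B cells, compound exposure 24 h; secreted IL-17F quantified by Luminex xMAP, referenced to DMSO control. PBMC viability measured in parallel by Alamar Blue reduction.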

Read-out in experiment [16]: Actin alpha 1 (ACTA1), ACTA1 (gene 58)
The experiment is described as follows: BSK_MyoF_ACTA1: BioMAP Diversity Plus: MyoF Assay for Actin alpha 1 (ACTA1) Biomarker Activity (AID 2284244). The settings on record: primary human lung fibroblasts. The procedure, abridged: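 MyoF fibroblast system (human lung); a-SMA quantified via ELISA at 24 h; DMSO-normalised, gain-of-signal endpoint.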

Read-out in experiment [17]: TIMP metallopeptidase inhibitor 1 (TIMP1), TIMP1 (gene 7076)
The experiment is described as follows: BSK_MyoF_TIMP1: BioMAP Diversity Plus: MyoF Assay for TIMP metallopeptidase inhibitor 1 (TIMP1) Biomarker Activity (AID 2284269). As to conditions: primary human lung fibroblasts. The procedure, abridged:
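Fibroblasts from human lung are dosed with chemical, cultured 24 h, and assayed for TIMP-1 by ELISA. Increases over the DMSO baseline are scored, with SRB total-protein staining run in parallel for cytotoxicity.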

Experiment [18] concerns the target Thyroid hormone receptor alpha (Rattus norvegicus) + Thyroid hormone receptor beta (Rattus norvegicus) (UniProt P18113+P63059). Briefly: TOX21_TR_LUC_GH3_Antagonist_Followup: Tox21 GH3 Thyroid Hormone Receptor Antagonism Luciferase Follow-Up Assay (AID 2283942; active = hit-call score of the fitted dose curve at least 0.9, where 1 is the maximum). The procedure, abridged: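 Luminescence read-out (ONE-Glo, 30 min at room temperature) in GH3 reporter cells challenged with 1.0 nM T3 final. Compounds ran at 92 uM to 5nM over 15 concentrations for 24 h; DMSO served as negative control and baseline.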

The nature of experiment [19]: TOX21_TRB_BLA_Antagonist_Followup_viability: Viability Assessment in the Tox21 Thyroid Hormone Receptor beta Antagonism Beta-lactamase (BLA) Follow-Up Assay (AID 2283961; active = hit-call score of the fitted dose curve at least 0.9, where 1 is the maximum). The procedure, abridged:
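HEK293T cells with GAL4-human TRβ LBD and UAS-bla reporter, 3,000 cells/well in 2% charcoal-stripped FBS medium; 11-point concentrations in triplicate, 18 h at 37C. Viability from ATP by CellTiter-Glo luminescence, 30 min RT, same plates.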

The nature of experiment [20]: TOX21_TR_RXR_BLA_Antagonist_Followup_viability: Viability Assessment in the Tox21 Thyroid Hormone Receptor beta Retinoid X Receptor alpha (RXRa) Antagonism Beta-lactamase (BLA) Follow-Up Assay (AID 2283979; active = hit-call score of the fitted dose curve at least 0.9, where 1 is the maximum). The procedure, abridged: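 RXRa-bla HEK293T cells (2,500/well, phenol red-free DMEM, 2% charcoal-stripped FBS) were attached 5 h, then exposed to compounds at 11 concentrations in triplicate for 16 h at 37C. Viability measured by CellTiter-Glo ATP luminescence, bidirectional fitting versus DMSO.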

Chain of Bile acid receptor (Homo sapiens) (Q96RI1 whole entry, looked up): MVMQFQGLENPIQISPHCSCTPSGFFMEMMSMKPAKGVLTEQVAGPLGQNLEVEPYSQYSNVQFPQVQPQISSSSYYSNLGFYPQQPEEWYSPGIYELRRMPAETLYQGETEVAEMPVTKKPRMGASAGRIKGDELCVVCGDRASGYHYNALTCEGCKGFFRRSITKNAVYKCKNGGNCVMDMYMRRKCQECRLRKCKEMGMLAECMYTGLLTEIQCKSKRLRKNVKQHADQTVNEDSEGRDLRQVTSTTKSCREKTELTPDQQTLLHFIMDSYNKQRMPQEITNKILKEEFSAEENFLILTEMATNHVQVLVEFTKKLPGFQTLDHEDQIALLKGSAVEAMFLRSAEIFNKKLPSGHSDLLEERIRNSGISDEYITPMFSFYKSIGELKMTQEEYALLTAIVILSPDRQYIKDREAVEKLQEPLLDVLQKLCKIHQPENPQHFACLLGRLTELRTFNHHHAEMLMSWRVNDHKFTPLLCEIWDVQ
Chain of Luciferin 4-monooxygenase (Photinus pyralis) (P08659 whole entry, looked up): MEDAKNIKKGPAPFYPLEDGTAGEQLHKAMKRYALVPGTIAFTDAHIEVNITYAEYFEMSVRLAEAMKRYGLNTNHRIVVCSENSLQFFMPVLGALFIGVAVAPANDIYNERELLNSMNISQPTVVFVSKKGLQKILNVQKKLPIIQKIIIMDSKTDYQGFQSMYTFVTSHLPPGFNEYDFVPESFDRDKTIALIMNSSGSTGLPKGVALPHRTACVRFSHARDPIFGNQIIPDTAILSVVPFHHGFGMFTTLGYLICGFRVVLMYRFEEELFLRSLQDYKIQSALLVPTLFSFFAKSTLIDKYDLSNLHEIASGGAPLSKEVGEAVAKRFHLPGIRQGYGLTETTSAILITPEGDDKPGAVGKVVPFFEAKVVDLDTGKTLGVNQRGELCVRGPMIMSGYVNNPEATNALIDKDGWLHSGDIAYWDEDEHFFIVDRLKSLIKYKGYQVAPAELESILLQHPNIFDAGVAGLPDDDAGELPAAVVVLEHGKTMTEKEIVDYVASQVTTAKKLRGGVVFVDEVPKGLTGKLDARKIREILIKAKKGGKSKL
Chain of Tumor necrosis factor (Homo sapiens) (P01375 whole entry, looked up): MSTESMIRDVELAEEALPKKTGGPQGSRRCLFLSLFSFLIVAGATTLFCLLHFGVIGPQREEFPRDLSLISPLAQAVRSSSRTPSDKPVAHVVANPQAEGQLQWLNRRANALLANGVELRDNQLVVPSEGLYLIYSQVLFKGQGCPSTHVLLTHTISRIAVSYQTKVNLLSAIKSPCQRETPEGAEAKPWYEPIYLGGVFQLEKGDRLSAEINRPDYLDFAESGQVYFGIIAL

Turning to `Oc1cccc2ccccc12`, the compound was called inactive in experiment [1], in [3], in experiment [6], in experiment [7], in experiment [8] and in experiment [10]. The outcome in experiment [11], in [12], in [13], in [15], in [16] and in experiment [17] was inactive. In addition, the AC50 in experiment [2] is 1.62 µM (active); in [4], 7.48 µM (active); in experiment [5], 29.9 µM (active); in [9], 2.2 µM (active); in experiment [14], 5.51 µM (active).
On to `CC/C=C\CCO`, for which, in [1], the compound was called inactive.
Take `Cc1c(C(N)=O)cc([N+](=O)[O-])cc1[N+](=O)[O-]`: the outcome in [4] was inactive.
`OC(C(F)(F)F)(C(F)(F)F)C(O)(C(F)(F)F)C(F)(F)F`: the AC50 in [7] was 55.4 µM (active) and 36.9 µM (active); in experiment [8] it was 9.13 µM (active) and 9.49 µM (active); in experiment [9], 37 µM (active) and 28.2 µM (active); in experiment [10], 31 µM (active) and 24 µM (active); in experiment [11], 41.9 µM (active) and 40.2 µM (active); in [12], 45.7 µM (active) and 41.7 µM (active). For the same compound, the concentration at half-maximal activity (AC50) in experiment [13] is 46.2 µM (active) and 45.7 µM (active); in experiment [14], 41 µM (active) and 39.5 µM (active); in [15], 13.1 µM (active); in [16], 26.7 µM (active) and 22.3 µM (active); in experiment [17], 45.6 µM (active). Besides, the outcome in experiment [15] and in experiment [17] was inactive.
With `CCO[Si](CCCN)(OCC)OCC`, in experiment [1], the compound was called inactive.
Turning to `CC[N+](CC)(CC(=O)Nc1c(C)cccc1C)Cc1ccccc1`, the result in [7], in experiment [8], in [9], in [10], in experiment [11] and in experiment [12] was inactive. Further, the outcome in experiment [13], in [14], in experiment [15], in experiment [16] and in experiment [17] was inactive.
On to `CCCCC(CC)COC(=O)C=Cc1ccc(OC)cc1` (stereo not given), for which the outcome in experiment [2], in experiment [3] and in [5] was inactive.
As for `COc1ccc(C(=O)c2ccccc2O)c(O)c1`, the result in experiment [2] and in experiment [5] was inactive. The AC50 in experiment [3] was 81.7 µM (active).
`CC[N+](CC)(CC(=O)Nc1c(C)cccc1C)Cc1ccccc1` (tested in a mixture with another compound): the outcome in [4] and in [6] was inactive.
As to `Oc1ccc2c(c1)Cc1ccccc1-2`, the outcome in [6] was inactive.
As for `O=[Se](O)O`, the AC50 is 4.84 µM (active) in experiment [18], 2.02 µM (active) in experiment [19] and 5.16 µM (active) in experiment [20].
On to `Cc1oc(C)c(C(=O)Nc2ccccc2)c1C`, for which the outcome in experiment [18], in [19] and in [20] was inactive.
Take `O=C(CCCCCCC(=O)Nc1ccccc1)NO`: the AC50 in experiment [18] is 5.8 µM (active). Also, the outcome in experiment [19] and in experiment [20] was inactive.
Turning to `CO[C@H]1C[C@@H]2CC[C@@H](C)[C@@](O)(O2)C(=O)C(=O)N2CCCC[C@H]2C(=O)O[C@H]([C@H](C)C[C@@H]2CC[C@@H](O)[C@H](OC)C2)CC(=O)[C@H](C)/C=C(\C)[C@@H](O)[C@@H](OC)C(=O)[C@H](C)C[C@H](C)\C=C/C=C/C=C/1C`, the AC50 in [18] was 0.00703 µM (active). Also, the compound was classed as inactive in [19] and in experiment [20].
